# According to PubChem BioAssay AID488890 (Southern Research Specialized Biocontainment Screening …, 2010):
# The campaign covered roughly 320,000 compounds. About 1,300 (0.41%) were called active. About 3% were inconclusive and are not listed. The rule behind the calls is not given here. A selection follows. Results with a measured potency or affinity are listed apart.
# Assay: growth inhibition of non-replicating M. tuberculosis (AID 488890);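 note: plate controls were DMSO cells for no effect and high antibiotic wells for full effect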
# Settings: Mycobacterium tuberculosis non-replicating, at 25 µM, stronger effect = higher value
row,Structure (SMILES),inhibition
1,Cc1ccc(S(=O)(=O)N2CCOCC2)cc1C(=O)N1CCN(c2ccc(C(F)(F)F)cn2)CC1,7.63%
2,CCCOc1cc(C)c(S(=O)(=O)NCc2cccs2)cc1C,6.87%
3,CCOc1ccc(Nc2cc(C)nc(N3CCOCC3)n2)cc1,4.96%
4,CNc1cc(C)nc(-n2nc(C)cc2C)n1,77.6%
5,Cc1cc(NCCO)nc(-n2nc(C)cc2C)n1,39.2%
6,COc1ccc(Nc2cc(C)nc(N3CCOCC3)n2)cc1,11.6%
7,COC1(c2cc(-c3ccccc3)nc(N)n2)CCCCC1,39.4%
8,CC1CN(C(C)C(=O)NC(c2ccccc2)c2ccccc2)CC(C)O1 (stereo not given),-1.17%
9,Cc1cc(NC(=O)CSc2nnnn2-c2ccc(C)c(C)c2)no1,-1.12%
10,O=C(C1CCCN(S(=O)(=O)c2ccc(Br)cc2)C1)N1CCOCC1 (stereo not given),-4.37%
11,COCCn1cnc2c1c(=O)[nH]c(=O)n2Cc1ccccc1,-2.83%
12,Cc1[nH]n2c(=O)c3c(nc2c1-c1cccc2ccccc12)CCC3,61.6%
13,O=c1c2c(nc3c(-c4cccc(Br)c4)c[nH]n13)CCCC2,76.9%
14,Cc1[nH]n2c(=O)c3c(nc2c1-c1ccc(F)cc1)CCCC3,18.2%
15,N#Cc1c[nH]n2c(=O)c3c(nc12)CCC3,-2.17%
16,Cc1ccc(S(=O)(=O)/N=C(/Nc2ccc(F)cc2F)c2ccc(F)cc2)cc1,-16.3%
17,CC(Oc1ccc(Cl)cc1Cl)C(=O)Nc1ncccn1 (stereo not given),61.7%
18,Cc1cccc(C)c1OC(=O)CCN1C(=O)C2C3C=CC(C4CC34)C2C1=O (stereo not given),67.5%
19,Cc1ccc(SCC(=O)NCC2COc3ccccc3O2)cc1 (stereo not given),29.9%
20,CC(C)(C)/C(O)=C/c1nc2ccccc2[nH]c1=O,-2.24%
21,Cc1ccc2oc(=O)c(/C=C(\O)CC(C)C)nc2c1,-17.2%
22,CCS(=O)(=O)CCSc1nc2ccccc2o1,-14.9%
23,c1ccc2oc(CCc3nc4ccccc4o3)nc2c1,-3.04%
24,Cc1ccc2oc(=O)c(/C=C(\O)C(C)(C)C)nc2c1,-1%

row,Structure (SMILES),inhibition
1,C/C(O)=C/c1nc2ccccc2[nH]c1=O,1.47%
2,Cc1ccc(C(=O)CN2C(=O)NC3(CCCCCC3)C2=O)c(C)c1,-9.85%
3,CCOc1ccc(-c2nnc3sc(COc4ccc(Cl)cc4)nn23)cc1,-1.47%
4,CS(=O)(=O)Nc1cccc(C2=NN(C(=O)c3ccccc3Cl)C(c3ccccc3O)C2)c1 (stereo not given),30.8%
5,CC1CCN(S(=O)(=O)c2cccc(C(N)=O)c2)CC1,0.16%
6,CCn1c(CCCCc2n[nH]c(=S)n2CC)n[nH]c1=S,-11.8%
7,CC(=O)Nc1ccc(NC(=O)C2CCN(C(=O)NC3CCCCC3)CC2)cc1,-3.9%
8,Cn1nc(C(=O)NNC(=O)C2CSC3(C)CCC(=O)N23)c2ccccc2c1=O (stereo not given),-11.1%
9,Cc1ccc2[nH]c(C)c(CCNC(=O)c3c(N)no[n+]3[O-])c2c1,28.6%
10,O=C(NCCCn1ccnc1)c1cc2cc([N+](=O)[O-])ccc2oc1=O,-4.48%
11,COC(=O)c1ccc(-c2csc(NC(=O)C3=COCCO3)n2)cc1,34.1%
12,CC(C)NC(=O)c1cc(=O)n(C)c(=O)n1C,1.53%
13,Cc1nn(C)c(Oc2ccc(Cl)cc2)c1C(=O)O,5.18%
14,O=S(=O)([N-]c1nc2ccccc2nc1-n1cc[n+](Cc2ccccc2)c1)c1ccc(Br)cc1,8.51%
15,Cc1cccn2c(=O)c3cc(C(=O)N4CC(C)CC(C)C4)sc3nc12 (stereo not given),0.79%
16,CSc1nc2c(c(=O)[nH]c(=O)n2C)n1Cc1ccccc1,4.61%
17,Cc1cc(C)n(-c2nc3c(c(=O)[nH]c(=O)n3C)n2CC(C)C)n1,0.87%
18,CC(C)Cn1c(NCCN(C)C)nc2c1c(=O)[nH]c(=O)n2C,-11.4%
19,Cn1c(=O)[nH]c(=O)c2c1nc(N)n2Cc1ccccc1,-16.3%
20,O=C(Nc1nnc(S(=O)(=O)N2CCCC2)s1)c1cccc([N+](=O)[O-])c1,43.7%
21,NC(=O)c1ccc[n+](Cc2ccccc2)c1,-8.91%
22,CC(C)(C)C1CCC(C(=O)Nc2ccccc2)CC1 (stereo not given),77.8%
23,CCN1CCCC1CNC(=S)Nc1ccc(C(C)=O)cc1 (stereo not given),16.8%
24,COc1cc(/C=C2\N=C(C)OC2=O)cc(OC)c1OC,-3.11%

row,Structure (SMILES),inhibition
1,COc1cc(/C=C2\SC(c3ccc(C)cc3)=NC2=O)cc(OC)c1OC,16.6%
2,CCCC1CC(C)(C(=O)CSc2n[nH]c(-c3ccccc3)n2)OC1=O (stereo not given),-9.58%
3,CCOc1nc2ccccc2cc1/C=C/C(=O)O,16.5%
4,Cc1ccc(N2C(=O)CC(N3CCSCC3)C2=O)c(C)c1 (stereo not given),66.2%
5,O=C1CC(N2CCSCC2)C(=O)N1c1ccccc1 (stereo not given),17.6%
6,COc1ccc(C(=O)O/N=C(/c2cccs2)C(C)(C)C)cc1,35.7%
7,COc1ccc(-c2nnc(NC(=O)Cc3ccccc3)s2)c(OC)c1,6.43%
8,O=C(Nc1nncs1)c1cc2c(s1)CCC2,2%
9,Cc1cccc(Nc2nc(-c3cccs3)cs2)n1,3.92%
10,O=C(CCS(=O)(=O)c1ccccc1)Nc1nc(-c2ccc(F)cc2)cs1,0.28%
11,O=C(Nc1nc(-c2ccncc2)cs1)c1ccco1,-9.61%
12,COc1ccc(CCNc2nc(-c3ccncc3)cs2)cc1OC,15.7%
13,O=C(Nc1nc(-c2ccccc2)cs1)c1ccco1,11.8%
14,O=C(CCS(=O)(=O)c1ccccc1)Nc1nc(-c2cccs2)cs1,75.7%
15,Cc1cccc(Nc2nc(-c3ccc(F)cc3)cs2)n1,18.9%
16,COc1ccc(CCNc2nc(-c3cccnc3)cs2)cc1OC,-6.11%
17,O=C1CC(/C=C/c2ccc([N+](=O)[O-])cc2)=Nc2ccccc2N1,30.3%
18,Cc1ccc(C)c(N2N=C(C(=O)O)CCC2=O)c1,-0.55%
19,Cc1cc(N2CCN(c3ccccc3)CC2)n2nnnc2n1,-6.03%
20,O=C(c1nc2ccccn2c1CNCCCn1nnc2ccccc21)N1CCOCC1,-59.9%
21,O=C(CSc1nnc(-c2ccncc2)o1)Nc1ccccc1Cl,-10.3%
22,Cc1cc(C)cc(N(CCC#N)C(=O)CSc2ncnc3sccc23)c1,7.69%
23,Cc1ccc(C(=O)N[C@H](C(=O)N2CCN(c3ccccc3F)CC2)C(C)C)cc1,9.21%
24,COc1ccc2cc(C(=O)C3CCCN(C(=O)c4snnc4C)C3)ccc2c1 (stereo not given),16.9%

row,Structure (SMILES),inhibition
1,O=C(O)c1ccc2noc(-c3ccccc3)c2c1,26.3%
2,COc1ccc(CNC(=O)CN(C(=O)CCC(=O)Nc2ccccn2)c2ccccc2OC)cc1,10.4%
3,c1ccc(Nc2nc(-c3ccncc3)cs2)cc1,0.69%
4,c1ccc(-c2csc(Nc3cccnc3)n2)nc1,24.5%
5,CC(C)(C)[C@H](N)C(=O)N[C@H]1CCC2C3CC=C4C[C@@H](O)CC[C@]4(C)C3CC[C@@]21C (stereo not given in full),67.1%
6,CC(C)OC(=O)c1cc(C(=O)c2cc(Br)ccc2O)coc1=N,76.9%
7,COC(=O)c1cc(C(=O)c2cc(Cl)ccc2O)coc1=N,36%
8,Cc1ccccc1C(=O)Nc1nnc(-c2ccco2)s1,-20.8%
9,O=C(Cc1ccccc1)Nc1nnc(-c2ccco2)o1,-4.54%
10,COc1cc(OC)cc(-c2nnc(NC(=O)CCS(=O)(=O)c3ccccc3)o2)c1,78.9%
11,CC(=O)Nc1nnc(-c2ccco2)o1,4.52%
12,CCCCN(C(=O)CSCC(=O)Nc1ccc(OC)cc1)c1c(N)n(Cc2ccccc2)c(=O)[nH]c1=O,33%
13,Cc1ccc[n+](CC(=O)Nc2nc3ccccc3s2)c1,2.08%
14,CN(C(=O)CN1CC=C(c2ccccc2)CC1)c1c(N)n(Cc2ccccc2)c(=O)[nH]c1=O,8.33%
15,CN(C(=O)COC(=O)Cc1c(Cl)cccc1Cl)C1CCS(=O)(=O)C1 (stereo not given),-4.22%
16,CCCCCC(=O)Nc1ccc2ccccc2c1,58.5%
17,CCC(=O)Nc1ccc2ccccc2c1,14.1%
18,CCCCn1c(N)c(N(Cc2ccccc2OC)C(=O)c2ccc(N3CCCC3=O)cc2)c(=O)[nH]c1=O,18.9%
19,N#CCSc1ncccc1-c1nc2ccccc2[nH]1,-0.28%
20,c1ccc(Nc2cccc3c(Nc4ccccc4)cccc23)cc1,42.5%
21,c1ccc(Nc2ccccc2)cc1,6.24%
22,Nc1ccccc1Nc1cccc(C(F)(F)F)c1,47%
23,Nc1cccc(Nc2ccccc2)c1,2.41%
24,Cc1ccc(Nc2cccccc2=O)cc1,16.8%

row,Structure (SMILES),inhibition
1,Cc1ccc(Nc2ccccc2)cc1,1.99%
2,COc1ccc(Nc2cccccc2=O)cc1,3.01%
3,COc1ccc(Nc2ccccc2C(=O)O)cc1,3.87%
4,Cn1nc(C(=O)NNC(=O)c2cccc(Cl)c2)ccc1=O,1.12%
5,O=S(=O)(NC1=NCCCCC1)c1cc(F)ccc1F,-1.39%
6,CC1(C)Oc2ccc(C(=O)N/N=C/c3ccc(O)cc3)cc2NC1=O,4.72%
7,CC(Sc1n[nH]c(N)n1)C(=O)Nc1cccc2ccccc12 (stereo not given),11%
8,Cc1nn(-c2ccccc2)c(C)c1/C=N/NC(=O)c1cc(-c2cccs2)[nH]n1,47.5%
9,O=C(Nc1cccc(Br)c1)c1ccc2nc(N3C(=O)CCC3=O)sc2c1,3.99%
10,Nc1c(C(=O)c2ccccc2)sc(Nc2ccccc2)c1S(=O)(=O)c1ccccc1,12.2%
11,COCCCC1CCN(C(=O)C2CCC(=O)N(C3CCCC3)C2)CC1 (stereo not given),-6.84%
12,CCNc1nc(=S)nc(NC(C)C)[nH]1,-23%
13,CC(=O)Nc1ccc(C(=O)OCc2ccc(F)cc2Cl)cc1,50%
14,COc1ccc(NC(=O)/C(C#N)=C/c2c(C)nn(-c3ccc(F)cc3)c2Cl)cc1OC,9.54%
15,CCN(CC)S(=O)(=O)c1ccc(N2CC(C(=O)NCCc3ccc(Cl)cc3)CC2=O)cc1 (stereo not given),28.6%
16,O=C(N/N=C/c1ccc(F)cc1)c1c(O)c2ccccc2[nH]c1=O,25.9%
17,O=C(N/N=C/c1ccccc1)c1c(O)c2ccccc2[nH]c1=O,58.7%
18,Cc1ccc(NC(=S)N(CCCN2CCOCC2)Cc2cccnc2)cc1C,-0.2%
19,CSCCC(NC(=O)OCc1ccccc1)C(=O)O (stereo not given),-8.32%
20,Cc1ccc(SCC(=O)c2cc(C)c(O)c(C)c2)cc1,0.12%
21,O=c1cc(-c2ccccc2Cl)oc2cccc(O)c12,-8.34%
22,Nc1ccc(O)c2c(=O)cc(-c3ccccc3Cl)oc12,-0.68%
23,Nc1ccc2oc(-c3ccccc3Cl)cc(=O)c2c1O,-0.76%
24,O=c1cc(-c2ccccc2Cl)oc2c(Br)ccc(O)c12,-2.73%
